Screens as filed in PubChem.
IDE exosite FP: insulin-degrading enzyme (human) exo-site inhibition. 6.3% of 17,000 active. purified IDE, FL-6b probe fluorescence polarization; stronger effect = lower value. z-score at 20 µM. P14735;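 active = z-score of -3 or lower, meaning strong loss of probe binding signal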;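 note: His-tagged human IDE residues 42-1019 made in E. coli with 30 nM FL-6b probe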
Numbers without * were called inactive. The sample as a whole holds a higher share of hits than the screen did.

SMILES	IDE exosite FP
O=C(NC1CCCC1)N1CCCCN2[C@@H](CO)[C@H](c3ccc(-c4ccccc4)cc3)[C@@H]2C1	-3*
CCC(=O)N1[C@H](CNC(C)=O)[C@H](c2ccc(-c3ccc(F)cc3)cc2)[C@@H]1CO	0.7
COc1ccc(C[C@@H]2CCn3cc(nn3)COCCCNC2=O)cc1	0.88
COc1ccc([C@H]2C/C=C\C[C@H](c3cccc(Cl)c3)NC(=O)[C@@H](c3ccccc3)CC(=O)N2)c(OC)c1	0.62
COc1ccccc1-c1ccc(C2[C@H]3CNC[C@@H]2N3C(=O)Nc2ccccc2F)cc1 (some centres not stated)	-11*
CC(C)CC#Cc1ccc([C@@H]2[C@H]3CN(C(=O)Cc4ccccc4)CC(=O)N3[C@H]2CO)cc1	3
O=C(CN1CCOCC1)N1CCCCN2[C@@H](CO)[C@@H](c3ccc(-c4ccccc4)cc3)[C@@H]2C1	-1.3
CC(C)CC#Cc1ccc([C@@H]2[C@@H](CO)N3C(=O)CN(C(=O)Nc4ccc(F)cc4)C[C@@H]23)cc1	0.64
C[C@H](NC(=O)C[C@H]1CC[C@@H]2[C@@H](COc3ccc(NC(=O)C4CCOCC4)cc3C(=O)N2C)O1)c1ccccc1	-0.8
O=C(c1ccc2c(c1)OCO2)N1CC(=O)N2[C@H](CO)[C@H](c3ccc(C#Cc4ccccc4)cc3)[C@@H]2C1	-0.14
C/C=C/c1ccc([C@@H]2[C@@H](CO)N3C(=O)CN(C(=O)Cc4cccnc4)C[C@H]23)cc1	1.1
O=C(c1ccccc1F)N1CC(=O)N2[C@@H](CO)[C@H](c3ccc(C#Cc4ccccc4)cc3)[C@@H]2C1	-3.5*
COc1ccc(C#Cc2ccc([C@H]3[C@@H](CO)N4C(=O)CN(C(=O)C5CCOCC5)C[C@H]34)cc2)cc1	-1.4
COc1ccc(-c2ccc3n(c2=O)C[C@H]2[C@H](CO)[C@@H](C(=O)N4CCOCC4)N[C@@H]32)cc1	0.9
CCCC#Cc1ccc([C@H]2[C@@H](CO)N(C(=O)NC(C)C)[C@H]2CNC(C)=O)cc1	-0.7
COc1ccc(-c2ccc([C@@H]3[C@@H](CO)N4C(=O)CN(C(=O)C5CCCC5)C[C@H]34)cc2)cc1	0.57
N#C[C@@H]1[C@H](c2ccc(C3=CCCC3)cc2)[C@@H](CO)N1C(=O)C1CC1	5.2
Cn1cnc(S(=O)(=O)N2CCCCN3[C@H](CO)[C@@H](c4ccc(-c5ccccc5)cc4)[C@H]3C2)c1	1.3
C[C@H](CO)N1C[C@H](C)[C@H](CN(C)C(=O)Nc2ccc3c(c2)OCO3)OCc2cn(nn2)CCCC1=O	-0.4
O=C(c1cccnc1)N1CC(=O)N2[C@@H](CO)[C@H](c3ccc(/C=C/c4ccccc4)cc3)[C@@H]2C1	-15*
N#C[C@@H]1[C@@H](c2ccccc2C2=CCCCC2)[C@@H](CO)N1C(=O)Cc1ccncc1	1.8
Cc1cccc(-c2ccc([C@H]3[C@@H](CO)N4C(=O)CN(C(=O)c5cccnc5)C[C@H]34)cc2)c1	-15*
CC(=O)N1CC(=O)N2[C@H](C1)[C@H](c1ccc(-c3ccc(C)cc3)cc1)[C@@H]2CO	0.6
O=C(Nc1cccc(F)c1)N1C[C@@H]2N[C@H](C1)C2c1ccc(-c2cccnc2)cc1 (some centres not stated)	1.4
C[C@@H]1C(=O)N[C@@H](c2ccc3c(c2)OCO3)CC=CC[C@H](C)Oc2ccccc2C(=O)N1C (mixture of isomers)	1.6
SMILES	IDE exosite FP
C[C@@H]1CN([C@@H](C)CO)C(=O)c2cc(C#Cc3ccccc3)cnc2O[C@@H]1CN(C)C(=O)c1ccccc1	-4*
C/C=C/c1ccc([C@@H]2[C@H]3CN(Cc4ccc(C)cc4)CC(=O)N3[C@H]2CO)cc1	2
O=S(=O)(c1ccccc1)N1CCCCN2[C@@H](CO)[C@@H](c3ccc(C#Cc4cccnc4)cc3)[C@@H]2C1	1.6
N#C[C@@H]1[C@H](c2ccc(C3=CCCC3)cc2)[C@@H](CO)N1C(=O)c1cccc(F)c1	6
O=C(c1ccccn1)N1CC(=O)N2[C@H](C1)[C@@H](c1ccc(C#CCc3ccccc3)cc1)[C@@H]2CO	0.38
COCC(=O)N1CC(=O)N2[C@@H](CO)[C@H](c3ccc(C#Cc4cccnc4)cc3)[C@@H]2C1	1.1
O=C(Cc1cccnc1)N1CC(=O)N2[C@H](C1)[C@@H](c1ccc(C#CC3CCCCC3)cc1)[C@@H]2CO	0.59
CCCNC(=O)N1[C@H](CO)[C@H](c2ccc(-c3cccc(OC)c3)cc2)[C@@H]1C#N	-1.2
CC(C)NC(=O)N1CC(=O)N2[C@@H](CO)[C@H](c3ccc(/C=C/c4ccccc4)cc3)[C@@H]2C1	-3.4*
CCCNC(=O)N1[C@H](CO)[C@H](c2ccc(C#CC3CC3)cc2)[C@H]1CNC	0.69
Cc1noc(C)c1NC(=O)N(C)C[C@H]1OCCCC[C@H](C)Oc2ccc(NC(=O)Nc3ccc(C(F)(F)F)cc3)cc2C(=O)N([C@H](C)CO)C[C@@H]1C	1.4
CN(C)C(=O)c1ccc(-c2ccccc2[C@H]2[C@@H](C#N)N(C(=O)C3CC3)[C@@H]2CO)cc1	-2
O=C(C[C@H]1CC[C@@H]2[C@H](COC[C@H](O)CN2S(=O)(=O)c2cccc(F)c2)O1)NCc1ccncn1	2.1
COc1ccc2c3c([nH]c2c1)[C@H](CO)N(C(=O)c1ccc(F)cc1)CC31CCN(S(=O)(=O)c2cccs2)CC1	-1
COc1ccc(NC(=O)N2CCCCN3[C@H](CO)[C@@H](c4ccc(-c5ccccc5C)cc4)[C@H]3C2)cc1	-1.1
CCC(=O)N1CC(=O)N2[C@H](C1)[C@H](c1ccc(-c3ccccc3F)cc1)[C@@H]2CO	-3.5*
Cc1cccc(-c2ccc([C@@H]3[C@H](CO)N4C(=O)CN(C(=O)c5ccccc5)C[C@@H]34)cc2)c1	-4.6*
N#C[C@H]1[C@H](c2ccccc2C2=CCCCC2)[C@H](CO)N1C(=O)c1cccc(F)c1	3.7
COCC(=O)N1CC(=O)N2[C@H](C1)[C@H](c1ccc(Br)cc1)[C@@H]2CO	3.4
O=C(Cc1ccccc1)N1CC(=O)N2[C@H](C1)[C@@H](c1ccc(C#Cc3ccccc3)cc1)[C@@H]2CO	-2.8
COc1cccc(-c2cccc(-c3nc(C(=O)O)cc4c3[C@@H](CCO)N(S(=O)C(C)(C)C)C4)c2)c1 (some centres not stated)	1.5
O=C(Cc1cccnc1)N1CC(=O)N2[C@@H](CO)[C@H](c3ccc(C4=CCCC4)cc3)[C@@H]2C1	1
OC[C@@H]1[C@H](c2ccc(-c3ccccc3)cc2)[C@@H]2CN(CCC(F)(F)F)CCCCN12	3.5
COC(=O)[C@H]1[C@H](CO)[C@H]2Cn3c(ccc(-c4ccncc4)c3=O)[C@H]2N1Cc1ccccc1F	0.9
O=C(C[C@H]1C[C@@H]2c3cc(NC(=O)C4CCOCC4)ccc3O[C@@H]2[C@H](CO)O1)NCCN1CCCCC1	-0.42
SMILES	IDE exosite FP
CN1CCCCN2[C@H](C1)[C@@H](c1ccc(-c3ccc(F)cc3)cc1)[C@@H]2CO	-0.96
O=C(c1ccncc1)N1CC(=O)N2[C@H](C1)[C@@H](c1ccc(-c3ccccc3F)cc1)[C@@H]2CO	-7.4*
Cc1ccccc1-c1ccc([C@@H]2[C@H](CO)N3CCCCN(C(=O)Nc4ccccc4)C[C@@H]23)cc1	-5*
O=C(Nc1cccc(F)c1)N1CC(=O)N2[C@H](CO)[C@H](c3ccc(-c4cccc(F)c4)cc3)[C@H]2C1	0.29
CCC(=O)N1[C@H](CO)[C@H](c2ccccc2)[C@H]1CNC(=O)CN1CCOCC1	3.5
Cc1ccccc1-c1ccc([C@H]2[C@@H](CO)N3C(=O)CN(C(=O)c4ccc(F)cc4)C[C@@H]23)cc1	-0.95
COc1ccccc1NC(=O)C[C@H]1CC[C@H]2[C@@H](COc3ccc(NS(C)(=O)=O)cc3C(=O)N2C)O1	-6.1*
OC[C@H]1[C@@H](c2ccc(C#Cc3ccccc3F)cc2)[C@@H]2CN(CC3CCOCC3)CCCCN12	-2.9
